# Screening data: PubChem BioAssay, National Center for Advancing Translational Sciences (NCATS)
# Shown are actives, neighbours in structure and some others; about 6.7% of the full set was active somewhere.
# KB-V1 cytotox = kills drug-selected multidrug resistant KB-V1 cells. 400,000 compounds, 3.4% hits. KB-V1 MDR cells viability, CellTiter-Glo, 72 h. Potency, µM (top dose mostly 46.1 µM), usual class: cytotoxic; note: % is set by controls: 0 for no effect and ±100 for the full control effect; nearly all actives have a fitted effect of over 60% in size
#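 Cytotoxicity via CellTiter-Glo luminescence after 72 h compound exposure at 37 degrees C. Cells: drug-selected KB-V1 line, DMEM phenol-red free plus 10% FBS. Compounds tested at multiple concentrations; normalized data fitted to concentration-effect curves.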
# KB-3-1 cytotox = KB-3-1 parental cell cytotoxicity | AID 1347075 | Potency, µM (doses to about 46.1 µM), usual class: cytotoxic | KB-3-1 viability, CellTiter-Glo ATP luminescence, 72 h | 400,000 compounds, 1.4% hits; note: % is set by controls: 0 for no effect and ±100 for the full control effect; nearly all actives have a fitted effect of over 60% in size
#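 Viability of parental KB-3-1 cells, measured by CellTiter-Glo luminescence, followed a 72 h incubation at 37 °C with pinned compounds in phenol-red-free DMEM containing 10% FBS.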
# PINK1 expr mod = modulators of PINK1 expression. PINK1 immunofluorescence, high-content cytometry, 24 h. Potency, µM (highest dose often 76.6 µM), for the others: at the highest dose activation (PINK1 increase), actives largely listed as activators. 410,000 compounds, 0.2% hits. AID 624263; active = well fitted activation curve with a large enough effect; inconclusive = small, poorly fitted or top-dose-only effect; cell line not stated here; note: % of control where 0% means no effect; nearly all actives have a fitted effect of over 65% in size
#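 Compound titrations (5 concentrations, 24 h) on a stable cell line; DMSO and CCCP controls. Endpoint: fixed-cell PINK1 immunofluorescence with mitochondrial, cell and nuclear markers, scanned by microplate cytometer.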
# SW480 rereplic = inducers of DNA re-replication in SW480 colon cancer cells | SW480 DNA re-replication, Hoechst DNA content imaging, 48 h | Potency, µM (series often up to 46.1 µM), for the others: top-dose re-replication activation, usual class: activators | 340,000 compounds, 1.8% hits | AID 624297; note: % of control where 0% means no effect; nearly all actives have a fitted effect of over 55% in size
#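 Per well, 250 cells were exposed to pinned compound for 48 hr. Nuclear DNA was visualised with Hoechst (40 min, 37 C) and total object intensity recorded by fluorescence scanning.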
# MCF10A rereplic = DNA re-replication induction in MCF 10a cells | MCF 10A DNA re-replication, Hoechst nuclear intensity, 48 h | Potency, µM (doses to about 46.1 µM), inactives show at the top dose activity, positive = re-replication, hits mostly activators | 350,000 compounds, 2.9% hits | AID 624296; note: % of control where 0% means no effect; nearly all actives have a fitted effect of over 50% in size
# Starred values were filed as active, the others as inactive; i = inactive; ? = inconclusive; / = not tested or not shown; [ ] = dose if it differs, or a comment. Unless noted, calls come from the whole dose curve; as a rule, active = well fitted curve in the direction sought with a large enough effect; inconclusive = small, poorly fitted or top-dose-only effect, or another doubt; inactive = no such curve, though single readings can be large; an effect the other way counts as inactive or inconclusive. Potency is the fitted concentration of half-maximal effect.
SMILES,KB-V1 cytotox,KB-3-1 cytotox,PINK1 expr mod,SW480 rereplic,MCF10A rereplic
COc1ccccc1C1CCN(c2cc(O)ccc2[N+](=O)[O-])CC1,?,i,?,-36%,16µM*
CC(=O)Nc1ccc(-c2ccnc3c2CC(C(=O)Nc2ccccc2)O3)cc1 (centres undefined),?,21µM*,6%,/,/
Cc1ccc(C)c(N2CCN(Cc3nnnn3C3CCCCC3)CC2)c1,23µM*,i,0%,14%,?
O=C(NCc1ccccc1)C(c1ccco1)N(C(=O)c1csnn1)c1ccccc1 (centres undefined),i,i,4%,-5%,-26%
CC1CCCN(c2nc3ccccc3nc2C(C#N)S(=O)(=O)c2cccs2)C1 (centres undefined),?,i,6%[38.3 µM],1%,?
CN1CCN(C(=O)c2ccc3c(c2)N(C)C(=O)/C(=C/c2cccc(Cl)c2)S3)CC1,i,i,-1%,4%,13µM*
CCOc1ccc(N(C)S(=O)(=O)c2cc(-c3cc(C)no3)ccc2OC)cc1,i,i,1%,-36%,10%
Cn1c(=O)c2c(ncn2CCOc2cccc(Br)c2)n(C)c1=O,?,10µM*,-1%,6%,7%
Nc1c(S(=O)(=O)O)cc(Nc2ccc(Nc3nc(Cl)nc(Nc4ccc(S(=O)(=O)O)cc4)n3)c(S(=O)(=O)O)c2)c2c1C(=O)c1ccccc1C2=O,i,i,-1%,/,/
NNc1nc2c(-c3cccc(C(F)(F)F)c3)nnn2c2ccccc12,?,?,12%,3.7µM*,2.9µM*
CCCOc1ccc(C2C(C(=O)c3cc4ccccc4o3)=C(O)C(=O)N2c2cc(C)on2)cc1OC (centres undefined),i,i,0%,8%,8%
Fc1ccc(CNCc2ccccc2C(F)(F)F)cc1,i,i,10%,18µM*,-1%
COc1ccc2c(c1)-c1nc(NC(=O)c3ccco3)sc1CC2,13µM*,i,3%,4%,?
COc1ccc(CN(Cc2ccccc2)C(=O)C2CC2)cc1COc1ccc(NC(C)=O)cc1,/,/,1%,/,/
O=C(c1ccc2c(c1)OCCO2)C1CCN(S(=O)(=O)c2ccccc2F)CC1,23µM*,i,3%[38.3 µM],0%,1%
COc1ccccc1C(=O)Nc1ccc(S(=O)(=O)N2CCCC2)cc1,18µM*,i,-3%[38.3 µM],-1%,2%
COc1cc(C(C)=O)ccc1OCC(=O)NCc1ccccc1CN1CCCC1,i,i,-1%,/,/
Cc1ccc2[nH]cc(CCNC(=O)c3cccnc3)c2c1,i,i,0%[38.3 µM],12%,21µM*
Cc1ccc2nc(CNC(=O)c3cc(NC(=O)c4ccccc4)cc4ncn(C5CCCC5)c34)cn2c1,/,/,0%,/,/
COCCNC(=O)/C(C#N)=C/C=C/c1ccccc1[N+](=O)[O-],?,i,4%,23%,15µM*
COc1cccc(N2C(N)=NC(N)=NC2(C)C)c1,i,?,0%,-1%,?
Cc1ccc(S(=O)(=O)c2cc3c(=O)n4ccccc4nc3n(CCc3ccccc3)c2=N)cc1,i,i,2%,?,?
CCOc1ccccc1CNC(=O)CN1C(=O)C2CCCCN2c2ccc(C(=O)N(C)C)cc21 (centres undefined),i,i,0%,/,/
CCOC(=O)c1cc(-c2ccc(Cl)cc2)nc2c1c(C)nn2CCC#N,i,i,10%,-2%,?
O=C(NCC(c1cccs1)N1CCOCC1)c1ccccc1NS(=O)(=O)c1cccc([N+](=O)[O-])c1 (centres undefined),?,i,1%,1%,-10%
O=C(NCCC1CCCCN1S(=O)(=O)c1ccc(F)cc1)C(=O)NCc1ccncc1 (centres undefined),i,i,-1%,0%,15%
COc1cccc(CN2CCC2(C)C(=O)Nc2cccc3cccnc23)c1F (centres undefined),7.3µM*,7.3µM*,1%,/,/
